Compound activity: PubChem BioAssay, NMMLSC
Anthrax LF inh2 – blocks Bacillus anthracis lethal factor protease | P15917 | multiplex microsphere protease cleavage assay, LF | inhibition, % at 10 µM | actives 0.12% (n = 360,000) | AID 588501; further: plate controls were buffer without enzyme for full effect and enzyme alone for no effect
BoNT-F LC inh – blocks Botulinum neurotoxin F light chain protease; Multiplex microsphere protease cleavage assay, flow cytometry; inhibition, % at 10 µM; actives 0.22% (n = 360,000); in the data active means inhibition above about 35%, passing the limit was not always enough; inconclusive means no clear call, values can overlap the other calls; further: plate controls were buffer without enzyme for full effect and enzyme alone for no effect
Autofluor counter – flagged as autofluorescent in microsphere protease counterscreen | fluorescence intensity (test concentration not listed) | compound autofluorescence counterscreen, microsphere flow cytometry; stronger effect = higher value | actives 3.1% (n = 360,000); in the data active means fluorescence intensity above about 16000; inconclusive means no clear call, values can overlap the other calls
BoNT A protease – inhibitors of Botulinum neurotoxin A light chain protease | actives 0.17% (n = 360,000) | AID 588499 | multiplex microsphere protease substrate cleavage, flow cytometry | inhibition, % at 10 µM; further: plate controls were buffer without enzyme for full effect and enzyme alone for no effect
* = called active by the depositor. In the library only some 3.5% were active in any assay of this set; here they are far more common. Unless noted, no stated cut-off is given here; in the data, active means inhibition above about 30%; inconclusive means no clear call, values can overlap the other calls; inactive means below that.

Screening OC(CNC1CCCC1)COc1c(F)cc(Br)cc1F (stereo unspecified) returned Anthrax LF inh2 -3.8, BoNT-F LC inh -0.4, Autofluor counter 16538* and BoNT A protease 0.3.
CCCCNc1oc(-c2ccc(OC)cc2)nc1S(=O)(=O)c1ccccc1 was read as Anthrax LF inh2 -1.3, BoNT-F LC inh -2.5, Autofluor counter 21088* and BoNT A protease -1.0.
`CCCCNc1nc2c(c(=O)[nH]c(=O)n2C)n1CCCc1ccccc1` gave Anthrax LF inh2 2.0, BoNT-F LC inh 0.7, Autofluor counter 3950 and BoNT A protease -0.2.
`Cn1c(SCC(=O)Nc2nc3c(s2)CCCC3)nnc1-c1ccccc1` gave Anthrax LF inh2 -5.7, BoNT-F LC inh -1.7, Autofluor counter 20299* and BoNT A protease -1.3.
`CC(=O)Nc1ccc(S(=O)(=O)N2CCCN(S(=O)(=O)c3ccc(NC(C)=O)cc3)CC2)cc1` gave Anthrax LF inh2 6.1, BoNT-F LC inh 10.1, Autofluor counter 9007 and BoNT A protease 1.3.
CCOC(=O)C(Oc1ccc2c(-c3ccc(OC)cc3)cc(=O)oc2c1C)c1ccccc1 (stereo unspecified) was read as Anthrax LF inh2 -1.5, BoNT-F LC inh -4.1, Autofluor counter 22308* and BoNT A protease inconclusive.
For Cc1cc(C)c(C)c(S(=O)(=O)N2CCN(Cc3nc4ccccc4[nH]3)CC2)c1C the results were Anthrax LF inh2 -0.6, BoNT-F LC inh 1.7, Autofluor counter 22533* and BoNT A protease inconclusive.
Screening CN(C)S(=O)(=O)c1cccc(NC(=S)Nc2cc(Cl)cc(Cl)c2)c1 returned Anthrax LF inh2 -0.8, BoNT-F LC inh -2.1, Autofluor counter 23036* and BoNT A protease inconclusive.
`CCOC(=O)c1c(NC(C)=O)sc2c1CCCNC2=O` gave Anthrax LF inh2 -5.6, BoNT-F LC inh -19.6, Autofluor counter 3473 and BoNT A protease 0.9.
For Oc1ccc(C(=S)N2CCCCC2)cc1 the results were Anthrax LF inh2 -6.0, BoNT-F LC inh 7.0, Autofluor counter 3097 and BoNT A protease 0.0.
For COc1ccc(N2C(=O)CSC2c2ccc3c(c2)OCO3)cc1 (stereo unspecified) the results were Anthrax LF inh2 1.9, BoNT-F LC inh -1.7, Autofluor counter 16403* and BoNT A protease -0.9.
Cn1c(SCC(=O)NCCc2ccc(S(N)(=O)=O)cc2)nc2ccccc2c1=O was read as Anthrax LF inh2 -5.4, BoNT-F LC inh -0.6, Autofluor counter 3644 and BoNT A protease -1.6.
For COc1ccc(C(CNC(=O)c2ccc(S(=O)(=O)Nc3ccccc3OC)cc2)N2CCCC2)cc1 (stereo unspecified) the results were Anthrax LF inh2 -1.6, BoNT-F LC inh -1.2, Autofluor counter 19637* and BoNT A protease -4.0.
For O=C(Nc1ccccc1)NC1CS(=O)(=O)CC1O (stereo unspecified) the results were Anthrax LF inh2 0.8, BoNT-F LC inh -2.1, Autofluor counter 22098* and BoNT A protease -0.5.
CCc1nnc(NC(=O)/C=C/c2ccco2)s1 was read as Anthrax LF inh2 1.9, BoNT-F LC inh 44.1*, Autofluor counter 2625 and BoNT A protease 4.0.
Screening CCCNC(=O)C1CCN(c2nc(C)cc(C)n2)CC1 returned Anthrax LF inh2 1.4, BoNT-F LC inh 8.6, Autofluor counter 4400 and BoNT A protease 0.7.
For O=C(NC(Cc1ccccc1)C(=O)O)c1ccccc1 (stereo unspecified) the results were Anthrax LF inh2 -4.6, BoNT-F LC inh 9.5, Autofluor counter 4594 and BoNT A protease -0.1.
For CC1(C(=O)O)CCCN1C(=O)c1cc2ccccc2s1 (stereo unspecified) the results were Anthrax LF inh2 -7.5, BoNT-F LC inh 1.2, Autofluor counter 3487 and BoNT A protease 0.2.
Screening Cc1nc2ccc(C(=O)N(C)Cc3ccco3)cn2c1N(C)C(=O)CCc1ccccc1 returned Anthrax LF inh2 -8.1, BoNT-F LC inh -1.7, Autofluor counter 3882 and BoNT A protease -1.0.
`CCC(C)CNC(=O)c1[nH]c(C(F)(F)F)nc1-c1ccccc1` (stereo unspecified) gave Anthrax LF inh2 6.7, BoNT-F LC inh 1.5, Autofluor counter 4325 and BoNT A protease -0.2.
`Cc1nn(CCC#N)c(NC(=O)c2ccc(Cl)cc2Cl)c1P(=O)(Nc1ccc([N+](=O)[O-])cc1)N1CCOCC1` (stereo unspecified) gave Anthrax LF inh2 -0.1, BoNT-F LC inh 2.7, Autofluor counter 16178* and BoNT A protease 1.2.
`CCN(C(=O)CSc1nnnn1C)C1CCS(=O)(=O)C1` (stereo unspecified) gave Anthrax LF inh2 -2.0, BoNT-F LC inh -1.2, Autofluor counter 6280 and BoNT A protease -1.1.
`CCc1cc(C(=O)NNC(=S)NC(C)c2ccccc2)cs1` (stereo unspecified) gave Anthrax LF inh2 -5.2, BoNT-F LC inh -4.1, Autofluor counter 16961* and BoNT A protease -2.5.
`CCOC(=O)C1=C(c2ccccc2)N=c2sc(=Cc3cc(OC)c(OC)c(OC)c3)c(=O)n2C1c1cccs1` (stereo unspecified) gave Anthrax LF inh2 36.7*, BoNT-F LC inh 17.6, Autofluor counter 3180 and BoNT A protease 32.4*.
`CCCCn1nnnc1C(c1cc2ccccc2o1)N(CCC#N)Cc1ccccc1` (stereo unspecified) gave Anthrax LF inh2 1.4, BoNT-F LC inh -1.2, Autofluor counter 4505 and BoNT A protease -0.4.
Screening Cc1ccc(S(=O)(=O)N2CCCN(S(=O)(=O)c3ccc4c(c3)OCCO4)CC2)cc1 returned Anthrax LF inh2 -6.7, BoNT-F LC inh -15.4, Autofluor counter 26607* and BoNT A protease -11.1.
Screening COc1ccc2nc(NC(=O)c3ccoc3C)sc2c1 returned Anthrax LF inh2 1.4, BoNT-F LC inh 0.9, Autofluor counter 21922* and BoNT A protease 1.3.
`CC(=O)OCc1c(C(F)(F)F)nn(C)c1Sc1ccccc1` gave Anthrax LF inh2 -2.1, BoNT-F LC inh 1.4, Autofluor counter 19824* and BoNT A protease 1.1.
For CCOC(=O)N1CCC(n2c(SCC(=O)NCc3ccco3)nc3ccsc3c2=O)CC1 the results were Anthrax LF inh2 -3.1, BoNT-F LC inh -0.8, Autofluor counter 23599* and BoNT A protease -0.9.
`O=C(c1ccc(Oc2ccccc2)cc1)c1nc2c(n1O)CCCC2` gave Anthrax LF inh2 -1.0, BoNT-F LC inh -5.2, Autofluor counter 23776* and BoNT A protease inconclusive.
Screening CCN(CCNC(=O)C1CCN(Cc2nc(-c3cccc(Cl)c3)oc2C)CC1)c1ccccc1 returned Anthrax LF inh2 -9.9, BoNT-F LC inh -4.4, Autofluor counter 20469* and BoNT A protease -0.1.
CCOCCCNS(=O)(=O)c1ccccc1 was read as Anthrax LF inh2 -4.8, BoNT-F LC inh 5.9, Autofluor counter 20142* and BoNT A protease 5.4.
CCc1nc2c(OCC(N)=O)cccn2c1N(C)C(=O)c1cccs1 was read as Anthrax LF inh2 10.0, BoNT-F LC inh 0.6, Autofluor counter 3171 and BoNT A protease -0.7.
For Cc1ccccc1OCCN1C(=O)NC2(CCc3ccccc32)C1=O (stereo unspecified) the results were Anthrax LF inh2 0.3, BoNT-F LC inh 0.8, Autofluor counter 20031* and BoNT A protease 0.9.
For C=CCC1(CC=C)CCCN1C(=O)c1ccc2oc(CCCC)nc2c1 the results were Anthrax LF inh2 -2.6, BoNT-F LC inh 2.3, Autofluor counter 3206 and BoNT A protease -0.8.
